Screens as filed in PubChem.
This is a sample that favours compounds with a hit; in the whole collection about 3.9% have one here.
S2 tox = viability counter-screen for ATXN expression inhibitors; S2 cells (HEK-293 line with an ATXN2-luciferase reporter) viability, CellTiter-Fluor protease fluorescence, 24 h; Potency, µM (series often up to 56.7 µM), hits mostly cytotoxic; 400,000 tested, 0.49% active; AID 651635; also: nearly all actives have a fitted effect of over 40% in size
HepG2 tox-1 = counter-screen for TGF-b inhibitors: cytotoxicity in HepG2 cells. HepG2 CAGA-GFP viability, ATP luminescence, 18 h. Potency, µM (titrated, usually from 46.1 µM), most hits filed as cytotoxic. 410,000 tested, 0.76% active. AID 588856
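CellTiter-Glo luminescence gave cytotoxicity after 18 hours at 37 degrees C. The cells were HepG2 CAGA-GFP in 1% FBS DMEM, stimulated with 500 pg/mL TGF-beta after compound addition. %Activity was normalised to no-cell wells (complete cell-killing) and DMSO (no toxicity), and curves were fitted and classified.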
HT1080 IDH1KD tx = toxicity to HT-1080 IDH1 knockdown cells (counter line) | AID 686971 | HT-1080 IDH1 knockdown viability, ATP luminescence, 48 h | 360,000 tested, 2% active | Potency, µM (top dose mostly 46.1 µM), usual class: cytotoxic
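IDH1KD HT-1080 cells, 750/well, RPMI + 5% FBS; compound pinned after 2 h settling; 48 h, 37 °C; CellTiter-Glo luminescence; % activity normalised to DMSO and no-cell wells; curves fitted, classed by r2 and efficacy.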
TGFb SMAD3 inh = inhibitors of TGF-b signaling | HepG2 CAGA-GFP TGF-b/SMAD3 reporter, GFP fluorescence, 18 h; TGF-beta stimulated, 500 pg/mL final | Potency, µM (doses to about 46.1 µM), most hits filed as inhibitors | 410,000 tested, 1.2% active | AID 588855; also: nearly all actives have a fitted effect of over 65% in size
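Read-out: total well GFP (ex488/em500-530) summed from mean per-cell fluorescence. Cells: HEPG2 CAGA-GFP, 1% FBS DMEM, 18 h at 37 degrees C with 500 pg/mL final TGF-beta. Unstimulated wells served as the full-inhibition control; stimulated DMSO wells = 0%.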
ATXN2 expr inh = inhibitors of ATXN2 expression; HEK-293 ATXN2-luciferase reporter, luminescence, 24 h; Potency, µM (doses to about 57 µM), usual class: inhibitors; 360,000 tested, 0.72% active; AID 1745845; also: nearly all actives have a fitted effect of over 55% in size
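ATXN2-luciferase reporter cells (luciferase flanked by upstream and downstream ATXN2 gene portions) were treated 24 h at 37 °C with compounds at up to 57 uM. SteadyGlo luminescence gave expression; GF-AFC fluorescence gave viability.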
HT1080NT lethal = kills 2HG-producing HT-1080-NT fibrosarcoma cells; HT-1080-NT fibrosarcoma viability, CellTiter-Glo ATP luminescence, 48 h; Potency, µM (series often up to 46.1 µM), usual class: cytotoxic; 360,000 tested, 1.6% active; AID 686970;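 also: NT is the 2HG producing partner of a matched IDH1 knockdown line; nearly all actives have a fitted effect of over 55% in size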
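Luminescent CellTiter-Glo readout after 48 hours of compound exposure at 37 degrees C defined viability of HT-1080-NT cells. Activity was normalized to DMSO wells and cell-free media wells; concentration-response curves were fitted and assigned curve classes.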
TGFb confirm = confirmation of TGF-b signaling inhibitors in HepG2 reporter cells | shares compounds with TGFb SMAD3 inh | HepG2 CAGA-GFP TGF-b reporter, GFP fluorescence, 18 h; cells stimulated with TGF-beta, 500 pg/mL | Potency, µM (doses to about 46.1 µM), actives largely listed as inhibitors | 1,600 tested, 63% active; also: nearly all actives have a fitted effect of over 65% in size
HepG2 tox-2 = counter-screen for TGF-b inhibitors: cytotoxicity in HepG2 cells. shares compounds with TGFb SMAD3 inh. HepG2 CAGA-GFP viability, ATP luminescence, 18 h; cells stimulated with TGF-beta, 500 pg/mL. Potency, µM (titrated, usually from 46.1 µM), actives largely listed as inhibitors. 1,600 tested, 27% active; also: nearly all actives have a fitted effect of over 70% in size
CCL64 TGFb inh = orthogonal confirmation of TGF-b inhibitors in CCL64 cells; Potency, µM (doses to about 46.1 µM), actives largely listed as inhibitors; 1,600 tested, 41% active; shares compounds with TGFb SMAD3 inh; CCL64 CAGA-GFP reporter, TGF-b stimulated, GFP fluorescence, 18 h; also: nearly all actives have a fitted effect of over 65% in size
TGFb COP inh = blocks TGF-b signaling in HepG2 COP reporter. shares compounds with TGFb SMAD3 inh. HepG2 COP-GFP TGF-b reporter, GFP fluorescence, 18 h; cells stimulated by added recombinant TGF-beta. Potency, µM (titrated, usually from 46.1 µM), hits mostly inhibitors. 1,600 tested, 3% active; also: nearly all actives have a fitted effect of over 70% in size
Numbers stand for hits; – = inactive; ? = inconclusive; · = no result given. Calls follow the shape of the dose curve; as a rule, active = well fitted curve in the direction sought with a large enough effect; inconclusive = small, poorly fitted or top-dose-only effect, or another doubt; inactive = no such curve, though single readings can be large; an effect the other way counts as inactive or inconclusive.

SMILES | S2 tox | HepG2 tox-1 | HT1080 IDH1KD tx | TGFb SMAD3 inh | ATXN2 expr inh | HT1080NT lethal | TGFb confirm | HepG2 tox-2 | CCL64 TGFb inh | TGFb COP inh
Cc1cc(C)cc(-n2ncc3c2CCCC3NC(=O)CN2CCCC2=O)c1 (stereo unspecified) | – | – | – | – | – | – | · | · | · | ·
COCCn1c(-c2ccc(Br)cc2)csc1=Nc1cccnc1 | – | – | – | ? | – | – | · | · | · | ·
COc1cc(NC(=O)c2cc(-c3cccc(OC)c3)n[nH]2)cc(OC)c1 | ? | – | · | – | – | · | · | · | · | ·
Cc1ccc(C)c(S(=O)(=O)N2CCCCC2CCNC(=O)C(=O)NCCc2ccco2)c1 (stereo unspecified) | ? | – | – | – | – | – | · | · | · | ·
CNc1cc(-n2nc(C)cc2-c2ccccc2)ncn1 | – | – | – | – | – | – | · | · | · | ·
Cc1ccc(N2CC(NC(=O)c3cccs3)CC2=O)cc1C (stereo unspecified) | · | – | · | – | · | · | · | · | · | ·
CN(Cc1cccc(Cl)c1Cl)C(=O)c1cccc(S(=O)(=O)N2CCN(Cc3ccccc3)CC2)c1 | ? | – | – | 8.9µM | – | – | 10µM | ? | ? | –
O=C(CSc1ncc2c(n1)-c1ccccc1N(Cc1ccc(F)cc1)S2(=O)=O)c1ccc(Cl)cc1 | – | – | · | – | – | · | · | · | · | ·
Cc1oc(-c2cccc(NC(=O)c3ccccn3)c2)nc1CNC(=O)c1cc(F)c(F)cc1F | – | · | · | · | · | · | · | · | · | ·
COc1ccc2cc([C@H](C)C(=O)N(C)Cc3ccccc3N3CCCC3)ccc2c1 | – | – | ? | 10µM | – | ? | 8.2µM | ? | ? | –
Cc1ccc2c(/C=C/c3c[nH]c4ccccc34)ccnc2c1C | · | – | · | ? | · | · | · | · | · | ·
Cc1cccc(N2CCN(C(=O)c3cccc(-n4c(C)nc5cccnc54)c3)CC2C)c1 (stereo unspecified) | · | – | · | – | · | · | · | · | · | ·
COCC(=O)Nc1ncc(S(=O)(=O)c2ccc([N+](=O)[O-])cc2)s1 | – | – | – | – | – | – | · | · | · | ·
N#Cc1ccc(NC(=O)Nc2ccc(Oc3ccc(NC(=O)Nc4ccc(C#N)cc4)cc3)cc2)cc1 | ? | – | – | 5.6µM | ? | – | 4.6µM | ? | – | –
O=C(CCN1CCOCC1)c1ccc2c(c1)OCCO2 | – | – | ? | 10µM | – | ? | 20.6µM | 23.1µM | ? | ?
CCn1c(C)nnc1SCC(=O)Nc1cccc(Cl)c1 | – | – | – | – | – | – | · | · | · | ·
Cc1ccc(OCC(O)CNCc2ccccc2)cc1C (stereo unspecified) | – | – | – | – | – | – | · | · | · | ·
CCC(C)Sc1cccc(-c2nc3cc(C)ccn3c2NC2CCCCC2)c1 (stereo unspecified) | ? | – | 18.4µM | 11.2µM | ? | 11.6µM | ? | ? | 18.4µM | –
CCC(C(=O)Oc1c(C(C)C)cccc1C(C)C)c1ccccc1 (stereo unspecified) | – | – | – | ? | – | – | ? | – | 21µM | –
O=C(Cc1csc(NC(=O)Nc2ccc(Cl)cc2)n1)NC1CCCC1 | – | – | – | 11.2µM | – | ? | 16.4µM | – | ? | –
Cc1cc(C)cc(-n2c(SCC(=O)Nc3ccccc3F)nc3c(oc4ccccc43)c2=O)c1 | – | – | · | – | – | · | · | · | · | ·
COc1ccc(C(=O)/C(C#N)=N/Nc2ccccc2[N+](=O)[O-])cc1 | ? | – | 2.31µM | 1.12µM | – | 2.59µM | 10.3µM | ? | ? | –
CCn1c2ccccc2c2cc(/C=N/NC(=O)c3ccccc3C)ccc21 | – | – | 20.6µM | 3.98µM | ? | 14.6µM | 8.2µM | 4.11µM | ? | –
COc1cccc(/C=C2/CCC(CN(C)C)C2=O)c1 (stereo unspecified) | · | – | ? | 2.5µM | 13µM | ? | 2.6µM | 5.8µM | 1.5µM | ?
CCN(C[C@H]1N[C@@](Cc2ccccc2)(C(=O)OC)[C@H]2C(=O)N(Cc3ccccc3)C(=O)[C@@H]12)C(=O)Nc1ccc(F)cc1 | ? | – | – | 13µM | – | – | 23µM | – | ? | –
SMILES | S2 tox | HepG2 tox-1 | HT1080 IDH1KD tx | TGFb SMAD3 inh | ATXN2 expr inh | HT1080NT lethal | TGFb confirm | HepG2 tox-2 | CCL64 TGFb inh | TGFb COP inh
CCN(C(=O)Cn1nc(Cc2cccnc2)c2ccccc2c1=O)c1cc(C)ccc1C | · | – | · | ? | · | · | · | · | · | ·
COc1ccc(C=C2CCC3C(=O)CCCC3(C)C2=O)cc1 (stereo unspecified) | – | – | – | – | · | – | · | · | · | ·
Cc1cn(C2CC3OCC(NC(=O)C(NC(=O)OC(C)(C)C)C(C)OCc4ccccc4)C3O2)c(=O)[nH]c1=O (stereo unspecified) | · | – | · | – | · | · | · | · | · | ·
Cc1ncc2c(c1CNS(=O)(=O)N(C)C)CCN(C(=O)/C=C/c1ccccc1Cl)C2 | – | · | · | · | · | · | · | · | · | ·
Cc1ccc(C(=O)c2sc3c(c2N)c(=O)[nH]c(=O)n3CCc2ccccc2)cc1 | – | – | – | – | – | – | · | · | · | ·
O=C(Nc1ccc(Oc2cccc(C(F)(F)F)c2)nc1)c1ccco1 | ? | – | ? | – | – | – | · | · | · | ·
CC(=NNc1nc2ccccc2o1)c1cc2ccccc2cn1 | – | – | ? | 0.316µM | ? | ? | ? | 18.4µM | ? | –
Cc1ccc(CSc2ccc3nnc(CCNS(=O)(=O)c4ccc(C)cc4)n3n2)cc1 | · | – | · | ? | · | · | · | · | · | ·
